Test [1] in a line: antimalarial activity against Dd2 strain (AID 2302;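 active = growth inhibition above 50% at the single 2 µM test dose, taken to imply half-maximal potency below 2 µM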;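 note: 0% = DMSO untreated growth and 100% = chloroquine plus artemisinin killed control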). The note with it: P. falciparum Dd2 in RBCs, LDH growth readout, 72 h; at 2 µM; stronger effect = higher value.
The nature of test [2]: HepG2 cytotoxicity, primary screen, cytotoxicity control for P. falciparum antimalarial project, cell-based, ATP luminescence (AID 2303;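 active = inhibition above 50%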;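 note: 0% = DMSO wells and 100% = digitonin-killed cells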). The note with it: HepG2 viability, 24-48 h, at 10 µM, stronger effect = higher value.
The target of test [3] is L-lactate dehydrogenase (Plasmodium falciparum (isolate CDC / Honduras)) (UniProt Q27743). Put plainly: PfLDH activity inhibition – cell lysate, 3D7 strain, counter-screen for P. falciparum growth inhibition project (AID 2304).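 Note: 0% = vehicle and 100% = reference inhibitor.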 Particulars: P. falciparum 3D7 crude extract, LDH APAD/NBT absorbance; at 2 µM; stronger effect = higher value.
Sequence of L-lactate dehydrogenase (Plasmodium falciparum (isolate CDC / Honduras)) (Q27743 whole entry, looked up): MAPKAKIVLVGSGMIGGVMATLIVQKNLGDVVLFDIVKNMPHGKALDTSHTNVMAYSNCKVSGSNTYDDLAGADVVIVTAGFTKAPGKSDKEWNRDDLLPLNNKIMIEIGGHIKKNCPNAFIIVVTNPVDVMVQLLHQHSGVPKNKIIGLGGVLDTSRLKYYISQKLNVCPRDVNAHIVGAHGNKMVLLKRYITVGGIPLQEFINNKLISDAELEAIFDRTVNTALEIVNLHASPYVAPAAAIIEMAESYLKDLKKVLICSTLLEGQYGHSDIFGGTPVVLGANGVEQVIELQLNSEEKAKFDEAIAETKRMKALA
Test [4] is described as follows: inhibition of 3D7 malaria parasite growth – strain 3D7 (AID 2306).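 Note: 0% = DMSO wells and 100% = chloroquine plus artemisinin control wells.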 Particulars: P. falciparum 3D7 erythrocytic growth, LDH absorbance, 72 h; at 2 µM; stronger effect = higher value.
Test [5] addresses Calcium-dependent protein kinase 1 (Plasmodium falciparum (isolate 3D7)) (UniProt P62344). The experiment in a line: PfCDPK1 kinase inhibitors, biochemical, TCAMS library (AID 1159585; cut-off not given, nearly all actives have IC50 up to about 0.98 µM;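 note: inhibitors leave more ATP so luminescence rises with inhibition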). The note with it: recombinant PfCDPK1, Kinase-Glo ATP depletion luminescence. A general note: In Kinase-Glo more light means more ATP remaining.
Test [6] deals with Plasmodium falciparum protein kinase 6 (PK6, PF3D7_1337100) (UniProt Q8IDW1). The experiment in a line: PfPK6 kinase inhibitors, biochemical, TCAMS library (AID 1159586). The note with it: recombinant PfPK6, Kinase-Glo ATP depletion luminescence.
Sequence of Plasmodium falciparum protein kinase 6 (PK6, PF3D7_1337100) (Q8IDW1 1-305): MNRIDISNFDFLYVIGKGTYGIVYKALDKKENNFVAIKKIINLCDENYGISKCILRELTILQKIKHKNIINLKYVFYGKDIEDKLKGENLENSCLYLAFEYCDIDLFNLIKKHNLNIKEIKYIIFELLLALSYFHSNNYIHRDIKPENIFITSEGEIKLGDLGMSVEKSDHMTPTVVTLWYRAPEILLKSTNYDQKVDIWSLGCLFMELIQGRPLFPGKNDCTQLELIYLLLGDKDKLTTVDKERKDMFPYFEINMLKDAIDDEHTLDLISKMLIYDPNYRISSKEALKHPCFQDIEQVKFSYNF
The target in test [7] is Protein kinase 7 (PK7), Plasmodium falciparum 3D7 (PF3D7_0213400) (UniProt Q7YTF7). The experiment in a line: inhibition of Plasmodium PK7 catalytic activity – biochemical, TCAMS antimalarial set, Kinase-Glo luminescence (AID 1159587). The note with it: recombinant PfPK7, Kinase-Glo ATP depletion luminescence.
Sequence of Protein kinase 7 (PK7), Plasmodium falciparum 3D7 (PF3D7_0213400) (Q7YTF7 1-343): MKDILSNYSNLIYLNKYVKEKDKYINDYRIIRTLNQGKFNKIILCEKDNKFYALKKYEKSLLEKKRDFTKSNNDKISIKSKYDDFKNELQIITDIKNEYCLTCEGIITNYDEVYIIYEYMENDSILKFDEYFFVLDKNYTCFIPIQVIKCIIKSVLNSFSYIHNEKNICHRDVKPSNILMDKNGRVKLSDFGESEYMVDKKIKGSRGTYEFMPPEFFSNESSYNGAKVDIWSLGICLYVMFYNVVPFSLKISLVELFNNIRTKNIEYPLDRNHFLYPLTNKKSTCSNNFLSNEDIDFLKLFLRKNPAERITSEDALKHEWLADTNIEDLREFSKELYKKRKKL
Test [8] deals with Calcium-dependent protein kinase 4 (Plasmodium falciparum (isolate 3D7)) (UniProt Q8IBS5). The experiment in a line: PfCDPK4 kinase inhibitors, biochemical, TCAMS library (AID 1159588; cut-off not given, nearly all actives have IC50 up to about 0.91 µM). The note with it: recombinant PfCDPK4, Kinase-Glo ATP depletion luminescence.
Sequence of Calcium-dependent protein kinase 4 (Plasmodium falciparum (isolate 3D7)) (Q8IBS5 whole entry, looked up): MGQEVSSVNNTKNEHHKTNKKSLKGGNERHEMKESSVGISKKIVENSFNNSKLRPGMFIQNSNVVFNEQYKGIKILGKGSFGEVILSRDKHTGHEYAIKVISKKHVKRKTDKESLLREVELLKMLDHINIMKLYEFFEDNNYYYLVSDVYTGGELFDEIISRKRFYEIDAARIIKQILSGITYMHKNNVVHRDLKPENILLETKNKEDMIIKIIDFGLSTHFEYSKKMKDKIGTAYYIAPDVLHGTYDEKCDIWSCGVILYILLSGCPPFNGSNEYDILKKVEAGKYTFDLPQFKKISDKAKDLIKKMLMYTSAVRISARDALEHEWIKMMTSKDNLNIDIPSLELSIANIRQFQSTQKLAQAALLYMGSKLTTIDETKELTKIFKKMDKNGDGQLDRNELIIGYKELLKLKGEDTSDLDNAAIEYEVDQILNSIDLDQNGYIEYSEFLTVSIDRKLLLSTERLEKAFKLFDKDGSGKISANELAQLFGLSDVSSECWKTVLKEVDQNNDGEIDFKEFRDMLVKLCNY

Values without a mark were called inactive. For some of these results: Measured potencies and affinities stand elsewhere. Calls of active or inactive are those of the source. Unless noted, the rule behind the calls is not given here.

Sequence of Calcium-dependent protein kinase 1 (Plasmodium falciparum (isolate 3D7)) (P62344 whole entry, looked up): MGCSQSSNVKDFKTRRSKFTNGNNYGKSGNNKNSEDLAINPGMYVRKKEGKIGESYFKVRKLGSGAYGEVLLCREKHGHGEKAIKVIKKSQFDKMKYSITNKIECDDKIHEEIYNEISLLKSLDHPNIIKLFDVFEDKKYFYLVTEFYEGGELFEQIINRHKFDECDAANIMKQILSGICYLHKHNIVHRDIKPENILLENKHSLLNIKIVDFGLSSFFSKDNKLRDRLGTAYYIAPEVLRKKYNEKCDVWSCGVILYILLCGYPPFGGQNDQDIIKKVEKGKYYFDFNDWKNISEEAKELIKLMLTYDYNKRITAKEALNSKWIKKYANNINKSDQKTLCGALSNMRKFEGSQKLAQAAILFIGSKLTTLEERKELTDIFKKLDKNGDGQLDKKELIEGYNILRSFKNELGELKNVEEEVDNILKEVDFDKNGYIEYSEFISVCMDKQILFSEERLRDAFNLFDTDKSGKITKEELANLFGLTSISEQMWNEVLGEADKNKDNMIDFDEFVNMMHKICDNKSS

Usually inhibition stands for the drop in the measured response relative to a control, in per cent. For `CCc1nc2nc(C)cc(Nc3ccc4c(c3)OCCO4)n2n1`, the growth inhibition in test [1] is 55% (active); in test [4], 88% (active). Also, the inhibition was 8% in test [2] and -1% in test [3]. The result in test [5], in test [6], in test [7] and in test [8] was inactive.

In the case of `COc1cc2nc(C)nc(Nc3ccc(Cc4ccccc4)cc3)c2cc1OC`, the growth inhibition is 99% (active) in test [1] and 101% (active) in test [4]. Moreover, the values for the inhibition in test [2] and in test [3] were 16% and -1%, respectively. Further, the result in test [5], in test [6], in test [7] and in test [8] was inactive.

`O=C(C=Cc1ccc(Cl)c(Cl)c1)NCCCCCN1CCC(c2[nH]nc3ccccc23)CC1`: the figures for the growth inhibition in test [1] and in test [4] were 29% and 99% (active), respectively. Moreover, the inhibition was 32% in test [2] and 0% in test [3]. For the same compound, the result in test [5], in test [6], in test [7] and in test [8] was inactive.

On to `COc1ccccc1CCCON1C(N)=NC(N)=NC1(C)C`, for which the growth inhibition was 92% (active) in test [1] and 95% (active) in test [4]. Besides, the inhibition in test [2] was 68% (active); in test [3] it was -1%. Also, the outcome in test [5], in test [6], in test [7] and in test [8] was inactive.

In the case of `CCOc1cccc(C(=O)Nc2cccc(CN3CCCN(Cc4cccc(O)c4)CC3)c2)c1`, the figures for the growth inhibition in test [1] and in test [4] were 18% and 85% (active), respectively. Further, the inhibition was 17% in test [2] and -3% in test [3]. Besides, the outcome in test [5], in test [6], in test [7] and in test [8] was inactive.

For the compound `Cc1ccccc1C1CCN(C2CCC(NC(=O)/C=C/c3ccc(OC(F)(F)F)cc3)CC2)CC1` (stereo not given), the growth inhibition in test [1] was 67% (active); in test [4], 100% (active). For the same compound, the inhibition was 96% (active) in test [2] and -5% in test [3]. Besides, the outcome in test [5], in test [6], in test [7] and in test [8] was inactive.

With `Cc1cc(Cl)c(S(=O)(=O)NC2CCCC2)cc1OCC(=O)NC1CCCCC1`, the growth inhibition is 91% (active) in test [1] and 97% (active) in test [4]. Also, the figures for the inhibition in test [2] and in test [3] were 19% and -6%, respectively. For the same compound, the result in test [5], in test [6], in test [7] and in test [8] was inactive.

As to `Cc1ccc(CON2C(N)=NC(N)=NC2(C)C)cc1C`, the growth inhibition in test [1] is 88% (active); in test [4] it was 92% (active). The inhibition is 64% (active) in test [2] and -9% in test [3]. For the same compound, the outcome in test [5], in test [6], in test [7] and in test [8] was inactive.

In the case of `CCCCCC(C)(C)NC[C@@H](O)[C@H](Cc1ccccc1)NC(=O)c1cc(NCC)cc(N2CCCC2=O)c1`, the growth inhibition in test [1] was 97% (active); in test [4] it was 99% (active). Moreover, the inhibition is 9% in test [2] and -5% in test [3]. The result in test [5], in test [6], in test [7] and in test [8] was inactive.

As to `CC1(C)N=C(N)N=C(N)N1OCCCNC(=O)c1ccc([N+](=O)[O-])cc1`, the growth inhibition in test [1] is 97% (active); in test [4], 92% (active). Also, the inhibition in test [2] is 57% (active); in test [3] it was 2%. Besides, the result in test [5], in test [6], in test [7] and in test [8] was inactive.

For the compound `CN1CCCc2cc(NC(=O)c3cc(-c4ccc(Cl)cc4)cs3)ccc2C1`, the growth inhibition in test [1] was 34%; in test [4], 100% (active). In addition, the results for the inhibition in test [2] and in test [3] were 15% and 4%, respectively. In addition, the outcome in test [5], in test [6], in test [7] and in test [8] was inactive.

Turning to `Oc1ccc(CCCNc2nc(NCc3ccccc3-c3ccccc3)nc(N3CCNCC3)n2)cc1`, the results for the growth inhibition in test [1] and in test [4] were 48% and 94% (active), respectively. Also, the inhibition in test [2] was 39%; in test [3], 5%. The outcome in test [5], in test [6], in test [7] and in test [8] was inactive.

For `COc1ccc2c(NN=Cc3ccc(Cl)cc3)ccnc2c1`, the values for the growth inhibition in test [1] and in test [4] were 100% (active) and 101% (active), respectively. In addition, the inhibition in test [2] was 8%; in test [3] it was 5%. Also, the outcome in test [5], in test [6], in test [7] and in test [8] was inactive.

Take `NC(N)=NN=CC(=O)Nc1cccc(C(F)(F)F)c1`: the growth inhibition was 25% in test [1] and 99% (active) in test [4]. Further, the inhibition was 21% in test [2] and 1% in test [3]. The outcome in test [5], in test [6], in test [7] and in test [8] was inactive.

With `CC(C)(C)Oc1ccc(NC(=O)c2ccccc2O)cc1`, the growth inhibition in test [1] is 67% (active); in test [4], 86% (active). Moreover, the inhibition in test [2] is 4%; in test [3] it was -6%. Moreover, the result in test [5], in test [6], in test [7] and in test [8] was inactive.

For the compound `CC(C)CSc1cc(C(=O)Nc2cc(Cl)ccc2O)ccn1`, the figures for the growth inhibition in test [1] and in test [4] were 34% and 100% (active), respectively. Moreover, the inhibition is 36% in test [2] and -2% in test [3]. For the same compound, the result in test [5], in test [6], in test [7] and in test [8] was inactive.

For the compound `COc1ccccc1-c1nc2nc(N)nc(N)c2nc1-c1ccccc1OC`, the values for the growth inhibition in test [1] and in test [4] were 1% and 84% (active), respectively. The values for the inhibition in test [2] and in test [3] were 27% and 1%, respectively. In addition, the outcome in test [5], in test [6], in test [7] and in test [8] was inactive.

Regarding `COc1ccc(-c2cccc(NC(=O)c3ccc(Cl)cc3)c2)cc1CN1CCCN(C)CC1`, the growth inhibition in test [1] was 95% (active); in test [4], 101% (active). Besides, the figures for the inhibition in test [2] and in test [3] were 29% and -8%, respectively. Also, the outcome in test [5], in test [6], in test [7] and in test [8] was inactive.

In the case of `CC(C)(C)CCN1CCC(NC(=O)c2ccc(-c3cccc(C(F)(F)F)c3)s2)CC1`, the growth inhibition in test [1] is 88% (active); in test [4] it was 93% (active). The results for the inhibition in test [2] and in test [3] were 95% (active) and -2%, respectively. The outcome in test [5], in test [6], in test [7] and in test [8] was inactive.

In the case of `CCN(CC)CCCNC(=O)/C(=C/C=C/c1cc2cc(Cl)c(Cl)cc2[nH]1)OC`, the values for the growth inhibition in test [1] and in test [4] were 21% and 84% (active), respectively. The inhibition in test [2] is 38%; in test [3] it was -2%. Besides, the outcome in test [5], in test [6], in test [7] and in test [8] was inactive.

These data come from PubChem BioAssay.
